This is an account of results in PubChem BioAssay (NCATS).

A short description of experiment [1]: qHTS drug screen for cell cycle checkpoint inhibitors in PARPi-resistant BRCA-mutant ovarian cancer cell lines. (AID 1963452). The note with it: PEO1/OlaR viability, CellTiter-Glo luminescence, 96 h; for Z-AUC: stronger effect = lower value. Put shortly: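 PEO1, PEO4 and PEO1/OlaR ovarian cancer cells, 600 per well, exposed 96 h at 37C to a dilution series. Viability read by CellTiter-Glo luminescence, normalized to DMSO and empty wells; activity summarized as Z-AUC.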

Experiment [2] can be described thus: qHTS for identification of novel therapeutic agents for treatment of microphthalmiaassociated transcription factor (MiT) renal cell carcinoma (RCC) (AID 1963991). The settings on record: CellTiter-Glo, 48 h; for z-score: stronger effect = lower value; for Potency: active = Z-AUC below -0.8 in all three lines. Put shortly:
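Three TFE3-fusion RCC lines (UOK109, UOK124, UOK145), 500 cells/well in complete medium, were treated with MIPE 4.0 compounds for 48 hours at 37 C. Viability was by CellTiter-Glo luminescence, normalized to DMSO (100%) and empty wells (0%); curves fitted over 11 concentrations.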

Where [3] appears, read: measured here: PEO1 parental Z-AUC.
Setting [4] is: TFE3-RCC UOK109 viability, measured here: UOK109 Z-AUC.
Where [5] appears, read: TFE3-RCC viability, measured here: UOK124 Z-AUC.
Where [6] appears, read: TFE3-RCC viability, measured here: UOK145 Z-AUC.

“And” between values parts separate entries of the source, which are not always exact repeats. Equal values may be shown once. Inconclusive results are not listed. The source holds several records for some structures; these can differ, active in one and inactive in another. The source made the active and inactive calls. The call rests on the fitted dose curve.
Potency means the concentration at half of the fitted maximal effect.

With `CC(=O)O[C@H]1C[C@@H]2CC[C@H]3[C@H]4C[C@H]([N+]5(C)CCCCC5)[C@@H](OC(C)=O)[C@@]4(C)CC[C@@H]3[C@@]2(C)C[C@H]1[N+]1(C)CCCCC1`, the Z-AUC in experiment [1] was 0.98 (inactive); in experiment [1] (setting [3]) it was 1.06; in experiment [1] (measured here: PEO4 Z-AUC), 1.25. Moreover, the results for the z-score in experiment [2] (setting [4]), in experiment [2] (setting [5]) and in experiment [2] (setting [6]) were 0.763, 0.611 and -1.4, respectively.
Take `CC(C)N1[N]C(=C2C=c3cc(O)ccc3=N2)c2c(N)ncnc21`: in experiment [2] (TFE3-RCC UOK109 viability), the Potency is 1870 nM (active). Moreover, the results for the z-score in experiment [2] (setting [4]), in experiment [2] (setting [5]) and in experiment [2] (setting [6]) were -1.06, -1.57 and -0.805, respectively.
As for `Cn1cc(-c2ccc3ncc(Cc4ccc5ncccc5c4)n3n2)cn1`, the z-score in experiment [2] (setting [4]) was -0.236; in experiment [2] (setting [5]), 0.125; in experiment [2] (setting [6]) it was -0.113.
Consider `CCOC(=O)C1=C(C)NC(=S)NC1c1cccc(O)c1` (centres undefined), for which the results for the Z-AUC in experiment [1], in experiment [1] (setting [3]) and in experiment [1] (measured here: PEO4 Z-AUC) were 1.34 (inactive), 0.343 and 0.61, respectively.
As for `C[C@@H]1CC[C@@]2(OC1)OC1CC3C4CC=C5CC(O)CCC5(C)C4CCC3(C)C1[C@@H]2C` (some centres undefined), the Z-AUC in experiment [1] is 0.426 (inactive); in experiment [1] (setting [3]), 0.314; in experiment [1] (measured here: PEO4 Z-AUC) it was 0.526. The z-score was determined as 0.586 in experiment [2] (setting [4]), 0.304 in experiment [2] (setting [5]) and 0.634 in experiment [2] (setting [6]).
Take `C=C(C)[C@@H]1CC[C@]2(C)CC[C@]3(C)[C@H](CC[C@@H]4[C@@]5(C)CC[C@H](O)C(C)(C)[C@H]5CC[C@]43C)[C@@H]12`: the Z-AUC in experiment [1] is 1.12 (inactive); in experiment [1] (setting [3]) it was 0.74; in experiment [1] (measured here: PEO4 Z-AUC), 1.16. Also, the z-score in experiment [2] (setting [4]) was 1.03; in experiment [2] (setting [5]), 0.631; in experiment [2] (setting [6]), 0.295.
As for `C[C@H]1C[C@H]2[C@@H]3CCC4=CC(=O)C=C[C@]4(C)[C@@H]3C(=O)C[C@]2(C)[C@@]1(O)C(=O)CO`, the z-score stood at 0.188 in experiment [2] (setting [4]), 0.279 in experiment [2] (setting [5]) and 1.74 in experiment [2] (setting [6]).
`CCOc1cc2ncc(C#N)c(Nc3ccc(OCc4ccccn4)c(Cl)c3)c2cc1NC(=O)C=CCN(C)C`: in experiment [2] (TFE3-RCC UOK109 viability), the Potency was 16.6 nM (active). The z-score in experiment [2] (setting [4]) is -2.6; in experiment [2] (setting [5]), -0.947; in experiment [2] (setting [6]), -1.43.
Regarding `Cn1cc(-c2cnn3c(N)c(Br)c([C@H]4CCCNC4)nc23)cn1`, the Potency in experiment [1] is 3470 nM (active). The Z-AUC was -0.529 (inactive) in experiment [1]; 0.414 and -1.48 in experiment [1] (setting [3]); 0.266 and -1.31 in experiment [1] (measured here: PEO4 Z-AUC).
For the molecule `CCCCCCCCCCCCCCCC(=O)OC[C@@H](NC(=O)C(Cl)Cl)[C@H](O)c1ccc([N+](=O)[O-])cc1`, the z-score came to 1.8 in experiment [2] (setting [4]), 0.082 in experiment [2] (setting [5]) and 0.929 in experiment [2] (setting [6]).
For the molecule `FC(F)c1nc2ccccc2n1-c1nc(N2CCOCC2)nc(N2CCOCC2)n1`, the Z-AUC was -1.24 (inactive) in experiment [1], -1.07 in experiment [1] (setting [3]) and -0.858 in experiment [1] (measured here: PEO4 Z-AUC).
Take `C[C@@H]1[C@H](C)CC[C@]2(C(=O)O)CC[C@]3(C)C(=CC[C@@H]4[C@@]5(C)C[C@@H](O)[C@H](O)[C@@](C)(CO)[C@H]5CC[C@]43C)[C@@H]12`: the z-score in experiment [2] (setting [4]) was determined as 0.114; in experiment [2] (setting [5]) it was 0.271; in experiment [2] (setting [6]), 0.0304.
Take `CCCNS(=O)(=O)Nc1ncnc(OCCOc2ncc(Br)cn2)c1-c1ccc(Br)cc1`: the Z-AUC in experiment [1] was 0.736 (inactive); in experiment [1] (setting [3]) it was 0.726; in experiment [1] (measured here: PEO4 Z-AUC) it was 1.05. The z-score in experiment [2] (setting [4]) was found to be 1.06; in experiment [2] (setting [5]), 1.04; in experiment [2] (setting [6]), 0.601.
